For part of these data: Measured potencies and affinities stand elsewhere. Calls of active or inactive are those of the source.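 Rule for the calls, unless noted: active = fitted half-maximal concentration within 10 nM to 100 µM, steepness 0.5 to 2, significant signal drop, low assay interference; inactive = the rest.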

Assay [1] addresses Cell division control protein 42 homolog (Homo sapiens) (UniProt P60953). The assay is described as follows: inhibition of fluorescent GTP binding to constitutively active Cdc42 – biochemical, multiplex bead flow cytometry, Bodipy-FL-GTP, dose response (AID 1333;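 active = fitted half-maximal concentration within the tested dose range, moderate curve steepness, a statistically real signal drop, and little compound fluorescence or tag-binding interference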).
Assay [2] has the same target. Briefly: inhibition of fluorescent GTP binding to wildtype Cdc42 – biochemical, multiplex bead flow cytometry, Bodipy-FL-GTP, dose response (AID 1334;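 active = fitted half-maximal concentration within the tested range, moderate curve steepness, significant signal drop, and little compound fluorescence or bead-linkage interference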). Conditions: bead-based flow cytometry, Bodipy-FL-GTP binding to GST-Cdc42; at 100 µM (top of the series) unless noted. (In general: In flow cytometry, cells or beads pass a laser one at a time.)
The target of assay [3] is GTPase HRas (Homo sapiens) (UniProt P01112). Briefly: Ras wt fluorescent GTP loading blockade – biochemical, wildtype, multiplex bead flow cytometry, dose response (AID 1335). As to conditions: bead-based flow cytometry, Bodipy-GTP binding to GST-Ras; at 100 µM (top of the series) unless noted.
Sequence of GTPase HRas (Homo sapiens) (P01112 whole entry, looked up): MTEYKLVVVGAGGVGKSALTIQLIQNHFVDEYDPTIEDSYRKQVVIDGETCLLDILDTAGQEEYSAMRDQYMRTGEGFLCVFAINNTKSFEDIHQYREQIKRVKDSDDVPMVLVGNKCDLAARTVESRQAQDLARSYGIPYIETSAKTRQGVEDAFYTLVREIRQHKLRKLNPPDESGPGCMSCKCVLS
The subject of assay [4] is Ras-related protein Rab-7a (dog), GTP binding. Briefly: blockers of fluorescent GTP binding to Rab7 – biochemical, wildtype, multiplex bead flow cytometry, dose response (AID 1336; call rule not given here).
The target of assay [5] is Ras-related C3 botulinum toxin substrate 1 (Homo sapiens) (UniProt P63000). Briefly: inhibition of wildtype Rac1 nucleotide loading – biochemical, multiplex bead flow cytometry, dose response (AID 1340;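 active = dose curve with midpoint inside tested range, moderate steepness, plateau gap beyond fit error, low compound glow and bead-link interference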). Conditions: GST-Rac1 beads, Bodipy-FL-GTP binding; at 100 µM (top of the series) unless noted.
In assay [6] the target is GTPase HRas (Homo sapiens) (UniProt P01112). The assay is described as follows: blockade of GTP loading onto mutant Ras – biochemical, activated mutant, multiplex bead flow cytometry, dose response (AID 1341;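 active = dose-response curve with midpoint inside the tested range, moderate steepness, significant amplitude and little compound fluorescence or bead-attachment interference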;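 note: GST-tagged constitutively activated Ras mutant immobilized on beads and multiplexed with other GTPases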).

Sequence of Cell division control protein 42 homolog (Homo sapiens) (P60953 whole entry, looked up): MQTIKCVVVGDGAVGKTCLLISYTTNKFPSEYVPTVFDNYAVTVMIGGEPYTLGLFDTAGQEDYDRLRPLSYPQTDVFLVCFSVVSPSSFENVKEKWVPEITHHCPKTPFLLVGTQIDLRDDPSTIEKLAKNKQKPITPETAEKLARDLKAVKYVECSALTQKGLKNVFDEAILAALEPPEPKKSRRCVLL

On to `CCOC(=O)N1CCN(/C=C(\C#N)c2nc3ccccc3s2)CC1`, for which the compound was called inactive in assay [1], in assay [4] and in assay [6]. In assay [2], the fluorescence, percent of control (lower = inhibition) stood at 80.8%. In assay [3], this compound returned a GTP binding, percent of control of 92.3%. For the same compound, the GTP binding signal, raw median fluorescence (lower = inhibition) (MCF (arbitrary fluorescence units)) in assay [5] stood at 240.

Consider `CCN(CC)c1ccc(/C=C/C(=O)c2ccc(Br)cc2)cc1`, for which the call in assay [1], in assay [4] and in assay [6] was inactive. The fluorescence, percent of control (lower = inhibition) in assay [2] came to 312%. For the same compound, the GTP binding, percent of control in assay [3] is 319%. The compound further came in with a GTP binding signal, raw median fluorescence (lower = inhibition) (MCF (arbitrary fluorescence units)) in assay [5] of 0.

On to `CCCCCCCCSc1nnc2[nH]c(=O)cc(N)n12`, for which the compound was called inactive in assay [1], in assay [4] and in assay [6]. Moreover, in assay [2], the fluorescence, percent of control (lower = inhibition) came to 33.4%. The compound further registered a GTP binding, percent of control in assay [3] of 79.8%. The compound also yielded a GTP binding signal, raw median fluorescence (lower = inhibition) (MCF (arbitrary fluorescence units)) in assay [5] of 241.

With `COc1ccc2nc(/C(C#N)=C\c3ccc(C(=O)O)cc3)[nH]c2c1`, the call in assay [1], in assay [4] and in assay [6] was inactive. The fluorescence, percent of control (lower = inhibition) in assay [2] was determined as 31.4%. In addition, in assay [3], the GTP binding, percent of control amounted to 72.6%. The same compound displayed a GTP binding signal, raw median fluorescence (lower = inhibition) (MCF (arbitrary fluorescence units)) in assay [5] of 189.

For `N#CC(C#N)=C1C=CC=CN1/C(=C\c1ccccc1Cl)C(=O)c1ccccc1`, the call in assay [1], in assay [4] and in assay [6] was inactive. Also, the fluorescence, percent of control (lower = inhibition) in assay [2] came to 26.2%. For the same compound, the GTP binding, percent of control in assay [3] amounted to 76.3%. This compound also yielded a GTP binding signal, raw median fluorescence (lower = inhibition) (MCF (arbitrary fluorescence units)) in assay [5] of 226.

On to `N#Cc1ccc(OCc2ccc(C(=O)O)o2)cc1`, for which the compound was classed as inactive in assay [1], in assay [4] and in assay [6]. In addition, the fluorescence, percent of control (lower = inhibition) in assay [2] worked out at 63.6%. In assay [3], this compound came in with a GTP binding, percent of control of 87.2%. In assay [5], this compound gave a GTP binding signal, raw median fluorescence (lower = inhibition) (MCF (arbitrary fluorescence units)) of 37.7.

With `COc1ccc(CNCc2ccc(C(=O)O)s2)cc1`, the call in assay [1], in assay [4] and in assay [6] was inactive. The fluorescence, percent of control (lower = inhibition) in assay [2] came to 64.9%. Also, the GTP binding, percent of control in assay [3] amounted to 89.4%. In assay [5], this compound yielded a GTP binding signal, raw median fluorescence (lower = inhibition) (MCF (arbitrary fluorescence units)) of 33.5.

Turning to `CCOc1ccccc1C1C(C(=O)OC)=C(N)OC2=C1C(=O)CCC2` (stereo not given), the result in assay [1], in assay [4] and in assay [6] was inactive. Besides, in assay [2], the fluorescence, percent of control (lower = inhibition) worked out at 90%. In assay [3], this compound returned a GTP binding, percent of control of 149%. In assay [5], this compound had a GTP binding signal, raw median fluorescence (lower = inhibition) (MCF (arbitrary fluorescence units)) of 184.

Take `Cc1ccc(OCCSc2nc3ccccc3n2CC(=O)O)c(C)c1`: the call in assay [1], in assay [4] and in assay [6] was inactive. For the same compound, in assay [2], the fluorescence, percent of control (lower = inhibition) was determined as 55.9%. In assay [3], the GTP binding, percent of control is 85%. Moreover, the GTP binding signal, raw median fluorescence (lower = inhibition) (MCF (arbitrary fluorescence units)) in assay [5] was 29.2.

Regarding `Cc1cc(C)n2ncc(C(=O)O)c2n1`, the compound was called inactive in assay [1], in assay [4] and in assay [6]. Moreover, the fluorescence, percent of control (lower = inhibition) in assay [2] is 35.6%. This compound showed a GTP binding, percent of control in assay [3] of 84%. Moreover, the GTP binding signal, raw median fluorescence (lower = inhibition) (MCF (arbitrary fluorescence units)) in assay [5] was found to be 266.

`COc1cc(/C=N/NC(=O)c2cc3ccccc3cc2O)ccc1OCCN1CCCCC1`: the compound was called inactive in assay [1], in assay [4] and in assay [6]. Further, in assay [2], the fluorescence, percent of control (lower = inhibition) stood at 39.4%. The compound also returned a GTP binding, percent of control in assay [3] of 91.1%. Also, the GTP binding signal, raw median fluorescence (lower = inhibition) (MCF (arbitrary fluorescence units)) in assay [5] stood at 328.

For the compound `O=S(=O)(N/N=C\c1cccnc1)c1ccccc1`, the outcome in assay [1], in assay [4] and in assay [6] was inactive. In addition, the fluorescence, percent of control (lower = inhibition) in assay [2] is 53.2%. The GTP binding, percent of control in assay [3] was 67.9%. This compound came in with a GTP binding signal, raw median fluorescence (lower = inhibition) (MCF (arbitrary fluorescence units)) in assay [5] of 227.

Regarding `O=C1Nc2ccc(Br)cc2C12NNc1ccccc1O2` (stereo not given), the compound was called inactive in assay [1], in assay [4] and in assay [6]. In addition, in assay [2], the fluorescence, percent of control (lower = inhibition) worked out at 33%. The same compound yielded a GTP binding, percent of control in assay [3] of 77.8%. The compound further showed a GTP binding signal, raw median fluorescence (lower = inhibition) (MCF (arbitrary fluorescence units)) in assay [5] of 182.

Turning to `CCOC(=O)Cn1nnnc1CN(Cc1cccs1)Cc1cc2cc(C)cc(C)c2[nH]c1=O`, the outcome in assay [1], in assay [4] and in assay [6] was inactive. Also, the fluorescence, percent of control (lower = inhibition) in assay [2] amounted to 81.6%. Moreover, the GTP binding, percent of control in assay [3] is 161%. This compound yielded a GTP binding signal, raw median fluorescence (lower = inhibition) (MCF (arbitrary fluorescence units)) in assay [5] of 171.

With `Cc1nnc2ccc(-c3cccc(NC(=O)c4ccc(Br)o4)c3)nn12`, the call in assay [1], in assay [4] and in assay [6] was inactive. Moreover, the fluorescence, percent of control (lower = inhibition) in assay [2] was 34.5%. The compound also came in with a GTP binding, percent of control in assay [3] of 81.8%. Moreover, in assay [5], the GTP binding signal, raw median fluorescence (lower = inhibition) (MCF (arbitrary fluorescence units)) amounted to 206.
